The record followed here is PubChem BioAssay (NCI).

Test systems include NCI-H23 lung; NCI-H226 lung; NCI-H322M lung; HOP-62 NSCLC; NCI-H460 lung; HOP-92 NSCLC; NCI-H522 lung; A549/ATCC NSCLC; 786-0 renal; DU-145 prostate; K-562 leukemia; MALME-3M melanoma; MDA-MB-231 breast; RXF 393 renal; SF-268 CNS; SF-295 CNS; SF-539 CNS; UACC-257 melanoma; M14 melanoma.
What all share (assay): NCI-60 one-dose screen, 48 h (100 = growth as untreated, 0 = no growth, -100 = all killed)
What all share (conditions): 10 µM unless noted

Each structure is given as a SMILES string. This is part of a sample that, as a whole, favours compounds with a hit. Of some 83,000 tested, about 20% had one in any assay.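 Treatment: one concentration, 48 hours, 96-well format. Scoring: percent growth, with anything below 10 considered active.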 Values without a mark were called inactive. Activity calls are given as the source filed them.

On to `Cc1cc(-c2ccc(N(C)C)cc2)c2sc(=O)[nH]c2n1`, for which the growth is 82.6% with NCI-H23 lung; 64.6% in the assay on NCI-H226 lung; 78.1% in the assay on NCI-H322M lung; 70.2% in the assay on HOP-62 NSCLC; 65.2% in the assay with NCI-H460 lung; 85.5% in the assay on HOP-92 NSCLC. Further, the growth is 56.5% in the assay with NCI-H522 lung; 66% in the assay with A549/ATCC NSCLC; 77.2% with 786-0 renal; 98.8% with DU-145 prostate; 24.5% in the assay on K-562 leukemia; 71.1% in the assay with MALME-3M melanoma. Also, the growth was 71.4% in the assay with MDA-MB-231 breast; 51.2% in the assay on RXF 393 renal; 69.5% with SF-268 CNS; 48.6% in the assay on SF-295 CNS; 52.9% in the assay with SF-539 CNS; 81.4% in the assay with UACC-257 melanoma. In addition, the growth in the assay on M14 melanoma is 44.5%.

Regarding `C=CC(=O)Nc1cccc(C)c1Nc1cc(-c2cccnc2Cc2c(C)c(OC)cc(OC)c2C)ncn1`, the growth in the assay with NCI-H23 lung is 54.4%; in the assay with NCI-H226 lung, 46.1%; with NCI-H322M lung, 50.7%; with HOP-62 NSCLC, -38% (active); with NCI-H460 lung it was 4.5% (active); in the assay with HOP-92 NSCLC, 22.8%. Also, the growth in the assay on NCI-H522 lung is -17.4% (active); in the assay with A549/ATCC NSCLC, 8.38% (active); in the assay on 786-0 renal, 16%; in the assay with DU-145 prostate, 11.4%; in the assay on K-562 leukemia, -11.1% (active); in the assay on MALME-3M melanoma, 66.1%. In addition, the growth in the assay on MDA-MB-231 breast was 21.4%; with RXF 393 renal it was -0.169% (active); in the assay with SF-268 CNS, 6.81% (active); in the assay with SF-295 CNS, 43%; in the assay on SF-539 CNS, 3.02% (active); in the assay with UACC-257 melanoma it was 21.4%. Moreover, in the assay with M14 melanoma, the growth was 53.4%.

For `COc1ccc(C2CC(c3cnccn3)=NN2)cc1OC` (stereo unspecified), the growth in the assay with NCI-H23 lung is 101%; in the assay on NCI-H226 lung, 98.8%; in the assay on NCI-H322M lung it was 90.9%; in the assay on HOP-62 NSCLC, 111%; with NCI-H460 lung it was 108%; with HOP-92 NSCLC, 68.3%. Moreover, the growth in the assay with NCI-H522 lung is 67%; in the assay on A549/ATCC NSCLC, 90.4%; with 786-0 renal, 92%; in the assay on DU-145 prostate it was 104%; with K-562 leukemia, 60.9%; in the assay with MALME-3M melanoma, 95.4%. Moreover, the growth in the assay on MDA-MB-231 breast was 106%; in the assay on RXF 393 renal it was 100%; in the assay with SF-268 CNS it was 103%; with SF-295 CNS, 104%; in the assay on SF-539 CNS it was 111%; in the assay with UACC-257 melanoma, 106%. Besides, the growth in the assay on M14 melanoma is 89.5%.

For the compound `Cc1nn(Cc2ccccc2)cc1C(=O)Nc1sc2c(c1C(N)=O)CCC(=O)C2`, the growth was 12.6% with NCI-H23 lung; 71.9% with NCI-H226 lung; 96.2% with NCI-H322M lung; 84.6% with HOP-62 NSCLC; 86% in the assay with NCI-H460 lung; 31.2% with HOP-92 NSCLC. Also, the growth is -3.17% (active) in the assay with NCI-H522 lung; 84.7% in the assay on A549/ATCC NSCLC; 70.1% in the assay with 786-0 renal; 67.6% in the assay on DU-145 prostate; 10.5% in the assay with K-562 leukemia; 27.6% in the assay on MALME-3M melanoma. Besides, the growth is 25% in the assay on MDA-MB-231 breast; 31.4% with RXF 393 renal; 20.5% in the assay with SF-268 CNS; 79.7% in the assay on SF-295 CNS; 9.16% (active) in the assay on SF-539 CNS; 70.7% with UACC-257 melanoma. Besides, the growth with M14 melanoma was 16.7%.

As for `N=C(N)c1ccc(-c2ccc(-c3ccc(Cl)cn3)s2)cc1`, the growth with NCI-H23 lung was 67.8%; in the assay on NCI-H226 lung, 83.8%; in the assay on NCI-H322M lung it was 4.72% (active); with HOP-62 NSCLC, 56.3%; with NCI-H460 lung it was -46.5% (active); in the assay on HOP-92 NSCLC, 34.7%. For the same compound, the growth is 48.7% with NCI-H522 lung; 27.6% in the assay with A549/ATCC NSCLC; 52.9% in the assay with 786-0 renal; 37.6% in the assay with DU-145 prostate; -9.89% (active) in the assay with K-562 leukemia; 77.9% in the assay on MALME-3M melanoma. Also, the growth is -46.5% (active) in the assay with MDA-MB-231 breast; 52% in the assay on RXF 393 renal; 79.8% in the assay with SF-268 CNS; -41.4% (active) with SF-295 CNS; 40.2% in the assay with SF-539 CNS; 94.2% with UACC-257 melanoma. Moreover, the growth with M14 melanoma was 3.24% (active).

Regarding `C=C1C(=O)O[C@H]2[C@H]1CC/C(COC(=O)NCc1ccc(Cn3c(=O)sn(CCCCl)c3=O)cc1)=C\CC[C@@]1(C)O[C@@H]21`, the growth in the assay on NCI-H23 lung was 70.8%; in the assay on NCI-H226 lung, 58.7%; in the assay on NCI-H322M lung, 88.8%; in the assay with HOP-62 NSCLC it was 87.2%; in the assay with NCI-H460 lung, 101%; in the assay on HOP-92 NSCLC, -53.8% (active). Moreover, the growth in the assay with NCI-H522 lung is -89.7% (active); in the assay with A549/ATCC NSCLC, 90.5%; in the assay with 786-0 renal, 38.1%; in the assay on DU-145 prostate, 8.01% (active); with K-562 leukemia, 0.0582% (active); in the assay with MALME-3M melanoma, -57.1% (active). The growth with MDA-MB-231 breast is 14.4%; in the assay on RXF 393 renal, -76.7% (active); in the assay with SF-268 CNS, 44.5%; in the assay on SF-295 CNS it was 101%; in the assay on SF-539 CNS, -7.17% (active); in the assay on UACC-257 melanoma, 10.4%.

Consider `Cc1ccc2c(n1)C(=O)C(Oc1ccc(F)cc1)=CC2=O`, for which the growth with NCI-H23 lung was 94.9%; with NCI-H226 lung, 76.5%; with NCI-H322M lung, 101%; in the assay on HOP-62 NSCLC, 125%; in the assay with NCI-H460 lung, 101%; in the assay on HOP-92 NSCLC, 123%. Also, the growth with NCI-H522 lung is -43.9% (active); in the assay with A549/ATCC NSCLC, 99.4%; in the assay with 786-0 renal it was 107%; in the assay with DU-145 prostate, 114%; in the assay on K-562 leukemia it was 20%; in the assay with MALME-3M melanoma, 93.9%. The growth in the assay with MDA-MB-231 breast is 105%; with RXF 393 renal it was 107%; in the assay on SF-268 CNS, 90.8%; in the assay with SF-295 CNS, 101%; with SF-539 CNS, 95.9%; in the assay with UACC-257 melanoma, 95.5%. Besides, the growth in the assay on M14 melanoma was 103%.

`CCO/C=N/C1=C(C#N)C(c2ccc(OC)cc2)c2c(c3ccccc3n(C)c2=O)O1` (stereo unspecified): the growth was 101% with NCI-H23 lung; 95.2% in the assay with NCI-H226 lung; 101% with NCI-H322M lung; 91.5% with HOP-62 NSCLC; 105% in the assay on NCI-H460 lung; 101% in the assay on HOP-92 NSCLC. The growth with NCI-H522 lung is 90.2%; with A549/ATCC NSCLC it was 97.8%; with 786-0 renal, 105%; with DU-145 prostate, 106%; in the assay with K-562 leukemia it was 102%; with MALME-3M melanoma it was 96.5%. Besides, the growth with MDA-MB-231 breast was 101%; in the assay on RXF 393 renal, 104%; in the assay with SF-268 CNS it was 99.2%; with SF-295 CNS, 101%; with SF-539 CNS it was 98.6%; in the assay with UACC-257 melanoma, 102%. In addition, the growth in the assay with M14 melanoma is 103%.
